Consider eleven molecules from PubChem BioAssay.

The structures appear in SMILES notation. Active and inactive are the calls of the source.

The nature of experiment [1]: binders of probe aFSTL3 on microarray, primary screen, stem cell growth factor project, biochemical, small-molecule microarray, fluorescence 635/667 (AID 1064).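 Note: measures binding of the biotinylated anti-FSTL3 antibody to printed compounds.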 To be noted: higher = more signal.
Experiment [2] can be described thus: binders from COS7 lysate, DM2A8 probe, primary screen, torsin A project, cell lysate, small-molecule microarray, fluorescence 635/667 (AID 1065). To be noted: higher = more signal, COS7 lysate expressing mutant human TOR1A.
Experiment [3] can be described thus: binders of probe aFGF2 on microarray, primary screen, stem cell growth factor project, biochemical, small-molecule microarray, fluorescence 635/667 (AID 1067).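 Note: measures binding of biotinylated aFGF2 protein to printed compounds on slides; z-score merges feature fluorescence and signal-to-noise across triplicate slides.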 To be noted: higher = more signal.
A short description of experiment [4]: binders of probe aFGF10 on microarray, primary screen, stem cell growth factor project, biochemical, small-molecule microarray, fluorescence 635/667 (AID 1071).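 Note: score merges 667 nm spot intensity and signal to noise from triplicate slides.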 The note with it: higher = more signal.
The target of experiment [5] is Neurogenic locus notch homolog protein 2 (Homo sapiens) (UniProt Q04721). Put plainly: Notch2 binders on small-molecule microarrays, primary screen, biochemical, small-molecule microarray, 635 nm fluorescence, stem cell growth factors (AID 1073). The note with it: Notch2 binding, higher = more signal.
For experiment [6], the target named is Pro-neuregulin-1, membrane-bound isoform (Homo sapiens) (UniProt Q02297). The experiment is described as follows: NRG1 binders on small-molecule microarrays, primary screen, psychiatric disease protein project, biochemical, small-molecule microarray, fluorescence 635/667 (AID 1075).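 Note: score combines 667 nm spot fluorescence with signal to noise.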 The note with it: NRG1 binding, 635 nm fluorescence, higher = more signal.
The subject of experiment [7] is Neuregulin-1 EGF-like domain. Put plainly: binders of neuregulin-1 EGF-like domain, primary screen, biochemical, small-molecule microarray, 635 nm fluorescence (AID 1081).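 Note: binding of the protein to compounds printed on small-molecule microarray slides.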 The note with it: small-molecule microarray binding, higher = more signal.
A short description of experiment [8]: FRG1 promoter luciferase signal modulators, primary screen, FRG1 inhibition for FSHD, cell-based, C2C12 myotubes, firefly/Renilla luciferase, luminescence (AID 1084). The note with it: higher = more signal, called active from +8 up or from −8 down.
Experiment [9] in a line: binders of probe aFST on microarray, primary screen, stem cell growth factor project, biochemical, small-molecule microarray, fluorescence 635/667 (AID 1086).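 Note: score merges 667 nm fluorescence with signal-to-noise of each printed compound spot.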 The note with it: higher = more signal.
A short description of experiment [10]: binders of probe aHhip on microarray, primary screen, stem cell growth factor project, biochemical, small-molecule microarray, fluorescence 635/667 (AID 1087).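 Note: score merges spot fluorescence at 667nm with spot signal to noise ratio.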 To be noted: higher = more signal.

Chain of Neurogenic locus notch homolog protein 2 (Homo sapiens) (Q04721 whole entry, looked up, canonical isoform): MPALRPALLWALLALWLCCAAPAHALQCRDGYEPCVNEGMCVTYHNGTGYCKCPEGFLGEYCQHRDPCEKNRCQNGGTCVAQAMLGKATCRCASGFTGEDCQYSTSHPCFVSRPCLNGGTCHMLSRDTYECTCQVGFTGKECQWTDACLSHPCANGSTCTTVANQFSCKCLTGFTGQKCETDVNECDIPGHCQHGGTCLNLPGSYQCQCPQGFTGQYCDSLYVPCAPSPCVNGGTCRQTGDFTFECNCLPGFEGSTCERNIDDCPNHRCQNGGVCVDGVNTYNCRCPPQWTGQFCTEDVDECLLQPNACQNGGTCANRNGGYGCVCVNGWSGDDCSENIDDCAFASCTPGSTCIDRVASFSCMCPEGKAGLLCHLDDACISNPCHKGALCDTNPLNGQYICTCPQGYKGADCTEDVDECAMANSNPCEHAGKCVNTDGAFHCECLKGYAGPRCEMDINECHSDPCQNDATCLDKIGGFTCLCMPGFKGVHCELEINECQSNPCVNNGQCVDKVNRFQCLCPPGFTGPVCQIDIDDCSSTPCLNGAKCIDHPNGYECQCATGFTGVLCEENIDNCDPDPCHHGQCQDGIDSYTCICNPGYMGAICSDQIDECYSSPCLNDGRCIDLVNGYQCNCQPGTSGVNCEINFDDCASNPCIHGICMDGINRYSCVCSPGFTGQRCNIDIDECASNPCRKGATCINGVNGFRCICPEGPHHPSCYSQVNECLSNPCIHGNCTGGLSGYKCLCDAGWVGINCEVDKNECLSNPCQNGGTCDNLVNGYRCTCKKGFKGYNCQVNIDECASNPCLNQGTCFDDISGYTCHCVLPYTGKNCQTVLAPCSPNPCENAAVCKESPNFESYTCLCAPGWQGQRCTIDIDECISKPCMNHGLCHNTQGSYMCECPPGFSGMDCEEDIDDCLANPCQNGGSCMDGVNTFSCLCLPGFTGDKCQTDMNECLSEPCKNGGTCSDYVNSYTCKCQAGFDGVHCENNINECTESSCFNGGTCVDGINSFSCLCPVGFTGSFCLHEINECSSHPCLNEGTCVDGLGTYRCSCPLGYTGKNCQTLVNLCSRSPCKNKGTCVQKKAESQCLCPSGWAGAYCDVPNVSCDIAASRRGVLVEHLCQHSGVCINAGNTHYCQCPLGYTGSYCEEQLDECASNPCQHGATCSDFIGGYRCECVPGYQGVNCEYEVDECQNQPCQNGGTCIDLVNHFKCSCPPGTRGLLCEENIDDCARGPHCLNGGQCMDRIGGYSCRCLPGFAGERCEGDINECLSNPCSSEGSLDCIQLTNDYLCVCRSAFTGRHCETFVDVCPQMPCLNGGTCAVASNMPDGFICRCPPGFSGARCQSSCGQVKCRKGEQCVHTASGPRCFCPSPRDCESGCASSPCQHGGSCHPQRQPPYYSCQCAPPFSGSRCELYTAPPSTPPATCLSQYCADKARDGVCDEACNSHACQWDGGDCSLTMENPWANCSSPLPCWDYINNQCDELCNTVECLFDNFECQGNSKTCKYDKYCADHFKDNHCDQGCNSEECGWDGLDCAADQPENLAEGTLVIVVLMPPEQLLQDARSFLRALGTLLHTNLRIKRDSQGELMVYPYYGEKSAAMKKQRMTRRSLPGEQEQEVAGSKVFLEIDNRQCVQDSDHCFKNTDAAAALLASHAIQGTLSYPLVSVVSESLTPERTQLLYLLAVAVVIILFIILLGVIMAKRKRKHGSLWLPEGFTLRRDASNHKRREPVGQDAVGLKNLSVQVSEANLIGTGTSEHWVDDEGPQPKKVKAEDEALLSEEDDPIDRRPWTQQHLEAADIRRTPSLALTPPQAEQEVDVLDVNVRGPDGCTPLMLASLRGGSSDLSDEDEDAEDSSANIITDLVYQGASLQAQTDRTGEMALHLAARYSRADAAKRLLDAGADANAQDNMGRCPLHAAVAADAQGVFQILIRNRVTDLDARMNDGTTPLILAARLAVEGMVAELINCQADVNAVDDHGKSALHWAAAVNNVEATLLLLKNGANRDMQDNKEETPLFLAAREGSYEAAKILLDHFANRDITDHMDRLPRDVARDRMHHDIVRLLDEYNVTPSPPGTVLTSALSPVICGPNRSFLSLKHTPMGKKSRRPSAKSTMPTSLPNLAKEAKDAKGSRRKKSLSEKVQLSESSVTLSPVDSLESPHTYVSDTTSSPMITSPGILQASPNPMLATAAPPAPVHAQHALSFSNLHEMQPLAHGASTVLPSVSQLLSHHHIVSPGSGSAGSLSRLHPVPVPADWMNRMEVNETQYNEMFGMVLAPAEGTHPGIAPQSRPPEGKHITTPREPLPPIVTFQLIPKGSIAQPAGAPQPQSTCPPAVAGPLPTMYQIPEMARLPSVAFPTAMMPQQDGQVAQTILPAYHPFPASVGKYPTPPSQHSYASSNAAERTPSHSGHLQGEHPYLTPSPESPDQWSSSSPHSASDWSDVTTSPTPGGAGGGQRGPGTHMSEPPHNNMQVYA
Chain of Pro-neuregulin-1, membrane-bound isoform (Homo sapiens) (Q02297 whole entry, looked up, the tested form may be a part, canonical isoform): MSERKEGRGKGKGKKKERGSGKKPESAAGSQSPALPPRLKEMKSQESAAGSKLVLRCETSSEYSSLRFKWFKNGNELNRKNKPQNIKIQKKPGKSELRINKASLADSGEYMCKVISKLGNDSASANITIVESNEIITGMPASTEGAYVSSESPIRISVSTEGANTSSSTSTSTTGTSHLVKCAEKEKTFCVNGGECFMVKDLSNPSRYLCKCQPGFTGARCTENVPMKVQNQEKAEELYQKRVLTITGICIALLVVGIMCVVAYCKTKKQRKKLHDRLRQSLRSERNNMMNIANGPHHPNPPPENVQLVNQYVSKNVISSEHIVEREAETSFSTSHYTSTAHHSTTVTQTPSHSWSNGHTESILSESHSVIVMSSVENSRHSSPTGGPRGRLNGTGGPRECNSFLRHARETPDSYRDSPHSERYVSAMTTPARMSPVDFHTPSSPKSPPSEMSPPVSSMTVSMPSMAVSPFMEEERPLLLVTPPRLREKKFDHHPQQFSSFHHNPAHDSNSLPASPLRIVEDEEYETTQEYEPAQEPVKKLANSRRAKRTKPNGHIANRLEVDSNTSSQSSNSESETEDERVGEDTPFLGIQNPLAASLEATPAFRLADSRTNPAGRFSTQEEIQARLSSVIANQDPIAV

With `COCCOC(=O)N1C(=O)[C@@]2(c3cc(C#CCCO)ccc31)[C@H](c1ccccc1OCCO)N1[C@H](c3ccccc3)[C@H](c3ccccc3)OC(=O)[C@H]1[C@@H]2C(=O)N1CCCCCCC1`, the composite z-score in [1] worked out at 2.91; in [2] it was 0.821; in experiment [3] it was 0.452; in experiment [4] it was 0.413; in [5] it was 1.14; in [6] it was 1.72. Further, the values for the composite z-score in [7], in experiment [9] and in [10] were 1.32, 2.59 and 2.43, respectively. The z-score in experiment [8] was -3.3 (inactive).

Consider `CN1C(=O)C2C=CC(C(O)c3ccc(F)cc3)N(NC(=O)OC(C)(C)C)C2C1=O` (stereo not given), for which the composite z-score was -0.179 in experiment [1]; -0.598 in [2]; 0.0505 in [3]; 0.257 in experiment [4]; 1 in experiment [5]; 1.68 in experiment [6]. The figures for the composite z-score in experiment [7], in [9] and in [10] were 1.38, 0.734 and -0.0464, respectively. Further, in experiment [8], the z-score was 0.186 (inactive).

Turning to `COc1cc(C(O)C2C=CC3C(=O)N(Cc4ccccc4)C(=O)C3N2n2cnnc2)cc(OC)c1OC` (stereo not given), the composite z-score was -0.246 in experiment [1]; 0.606 in experiment [2]; 0.133 in experiment [3]; 0.537 in experiment [4]; 1.49 in [5]; 0.332 in [6]. Besides, the results for the composite z-score in [7], in experiment [9] and in experiment [10] were 1.14, 0.39 and -0.0867, respectively. Further, the z-score in [8] was -1.7 (inactive).

For `CN1C(=O)C2C(C1=O)C1C=C(CCCO)C2C(c2cccs2)N1Cc1cc2c(cc1Br)OCO2` (stereo not given), the composite z-score in experiment [1] is -0.262; in [2] it was 0.725; in [3], 0.131; in experiment [4] it was 0.645; in [5], 1.62; in [6], 2.19. In addition, the composite z-score in experiment [7] is 1.28; in experiment [9], 1.6; in [10], -0.109. Besides, the z-score in [8] was -3.26 (inactive).

Turning to `C[C@@H]1ON(c2ccc(I)cc2)[C@H](c2ccc(OC(=O)OC(C)(C)C)cc2)[C@H]1C(=O)N1C(=O)OC[C@H]1Cc1ccccc1`, the composite z-score in experiment [1] was -0.478; in experiment [2], 0.0988; in experiment [3] it was -0.175; in [4] it was 0.253; in experiment [5] it was 0.756; in experiment [6] it was 0.178. The composite z-score in [7] was 0.492; in experiment [9], 0.238; in experiment [10] it was -0.0672. Moreover, the z-score in [8] is 3.7 (inactive).

For the molecule `C=C(COC)C(=O)CC[C@H](OC(=O)c1cccnc1)c1ccc(CO)o1`, the composite z-score was -0.403 in experiment [1]; -0.049 in experiment [2]; -0.124 in experiment [3]; 0.842 in experiment [4]; 0.574 in experiment [5]; 0.57 in experiment [6]. Besides, the figures for the composite z-score in [7], in experiment [9] and in experiment [10] were 1.12, 0.34 and -0.0994, respectively. In addition, the z-score in experiment [8] was 0.292 (inactive).

Turning to `C[C@]1(C(=O)NCCN2CCOCC2)c2ccccc2C(=O)N(Cc2cc(F)cc(C(F)(F)F)c2)[C@H]1c1ccc(CO)cc1`, the composite z-score in [1] was 0.0545; in experiment [2], 0.933; in [3], -0.141; in experiment [4], -0.762; in [5], -0.387; in experiment [6] it was 1.06. Moreover, the results for the composite z-score in experiment [7], in experiment [9] and in [10] were 1.47, 1.16 and -0.0994, respectively. Moreover, the z-score in [8] is -1.54 (inactive).

For `CC(=O)N1CC(C(O)C2C=CC3C(=O)NC(=O)C3N2Nc2ccc(Cl)cc2Cl)c2ccccc21` (stereo not given), the composite z-score in experiment [1] was 0.856; in experiment [2], -0.0312; in experiment [3], 0.203; in [4], 0.925; in experiment [5] it was 1.28; in [6], 1.7. Also, the composite z-score stood at 0.727 in experiment [7], 0.496 in experiment [9] and 0.0854 in experiment [10]. Besides, the z-score in experiment [8] is 0.425 (inactive).

Turning to `CN1C(=O)C2C=CC(C(O)c3cc(C(F)(F)F)cc(C(F)(F)F)c3)N(Nc3ccccc3)C2C1=O` (stereo not given), the composite z-score in experiment [1] was -0.481; in [2] it was -0.229; in experiment [3], -0.0656; in experiment [4], 0.05; in [5], 0.245; in experiment [6], 0.862. Further, the composite z-score is 1.25 in experiment [7], -0.106 in [9] and -0.0994 in experiment [10]. Also, the z-score in experiment [8] was 0.715 (inactive).

`CCOC(=O)C=Cc1ccccc1O`: the composite z-score in experiment [1] is -0.13; in [2], 0.0396; in experiment [3] it was -0.0156; in [4], 0.205; in experiment [5], 0.578; in experiment [6], -0.0345. Further, the composite z-score in experiment [7] was 0.614; in [9] it was 0.245; in [10], -0.0003. Further, the z-score in experiment [8] was 0.911 (inactive).

As for `Nc1cc(Br)ccc1C(=O)O`, the composite z-score was -0.0861 in experiment [1]; 0.0499 in [2]; -0.17 in experiment [3]; 0.307 in [4]; 0.314 in experiment [5]; 0.505 in experiment [6]. The composite z-score in experiment [7] is 0.742; in [9] it was 0.195; in experiment [10] it was -0.229. Moreover, in experiment [8], the z-score is 0.0039 (inactive).
